Measurements published in PubChem BioAssay AID1825 (The Scripps Research Institute Molecular Screening Center, 2009).
Screen size: about 290,000 compounds; about 2,300 (0.79%) were called active. Rule as the data show it: active = inhibition above about 22%; inactive = the rest. For the sample, actives were picked, then their nearest neighbours and some compounds at random.

assay: IEC-6 cell viability reduction – luminescence, cytotoxicity control for KLF5 inhibitor project, primary screen (AID 1825); details: IEC-6 cytotoxicity, at 5 µM, hits give high values;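 also: 0% = plate median of test compound wells and 100% = cytotoxic reference compound wells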

| Compound | inhibition |
| --- | --- |
| C/C(=N\NC(=O)c1ccccc1F)c1ccccn1 | 29.2% (active) |
| Cc1cc(C)c(S(=O)(=O)c2cc(F)ccc2C)c(=O)[nH]1 | -1.4% (inactive) |
| CC(=O)N(c1ccc2oc(=O)sc2c1)S(=O)(=O)c1ccc(C)cc1 | -2.8% (inactive) |
| COc1ccc(Nc2ncc(C(=O)N3CCN(c4ccccc4OC)CC3)c3ccccc23)cc1 | 11.7% (inactive) |
| CCOC(=O)c1csc(CCNC(=O)c2oc3c(Cl)cc(C)cc3c2C)n1 | -2.4% (inactive) |
| COc1ccc(C(=O)Nc2cc(C)c(NC(=O)c3ccccc3OC)cn2)cc1 | -2.8% (inactive) |
| Cc1cc2c(cc1S(=O)(=O)CCC(=O)NCc1ccccc1)OCC(=O)N2 | 11% (inactive) |
| O=C(CN1CCN(Cc2ccccc2)CC1)Nc1ccc(F)c(F)c1 | 6.7% (inactive) |
| Cc1nc(Nc2ccc3c(c2)OCCO3)c2nnn(Cc3ccccc3Cl)c2n1 | 22.2% (active) |
| CCCOc1ccccc1C1CC(=O)Nc2cc3c(cc21)OCO3 (stereo not drawn) | 77.5% (active) |
| CCOC(=O)CSC1=C(C#N)C(c2sccc2C)CC(=O)N1 (stereo not drawn) | 81.1% (active) |
| COC(=O)COc1ccc2c(=O)c(Oc3ccccc3Br)coc2c1 | 5.7% (inactive) |
| CCCC1=Nc2cc(C(=O)NCCN3CCCC3)ccc2Sc2ccccc21 | -2.7% (inactive) |
| O=C(c1ccc(S(=O)(=O)N2CCCC2)cc1)N1CCN(c2ccccc2F)CC1 | 2.3% (inactive) |
| O=C(Nc1cccc2cccnc12)c1cccc(Cl)c1 | 7.6% (inactive) |
| COc1ccccc1N1CCN(S(=O)(=O)c2ccc3c(c2)NC(=O)CS3)CC1 | 2.9% (inactive) |
| Cc1ccc(N2C(=O)C(Cc3ccccc3)NC2=S)cc1 (stereo not drawn) | 24.6% (active) |
| CCOc1ccc(S(=O)(=O)Nc2ccc(OC)nc2)cc1 | 6.1% (inactive) |
| Cc1oc2cc3oc(=O)ccc3cc2c1C | 3.1% (inactive) |
| COc1ccc(-c2cn(-c3ccc(OC)cc3)c(=S)[nH]2)cc1 | -3.2% (inactive) |
| CCC1CCCCN1C(=O)CSc1nc2c(c(=O)n1C)SC(C)C2 (stereo not drawn) | 0% (inactive) |
| O=C(Nc1nnc(C2CC2)s1)c1cc(Cl)sc1Cl | 0.1% (inactive) |
| NC(=O)c1oc2ccccc2c1NC(=O)CS(=O)(=O)c1ccccc1 | 6.1% (inactive) |
| CC[C@H]1CN2CCc3cc(OC)c(OC)cc3[C@@H]2C[C@@H]1C[C@H]1NCCc2cc(OC)c(OC)cc21 | 98.9% (active) |
| CC(=O)NCCc1ccc(S(=O)(=O)Nc2ccc(C)c(S(=O)(=O)N3CCOCC3)c2)cc1 | 2.5% (inactive) |

| Compound | inhibition |
| --- | --- |
| Cc1cc(Oc2ccc(Cl)cc2)nc(SCC(=O)c2ccccc2)n1 | 1.9% (inactive) |
| C/C(=N\N(C)C)c1ccc(OCCOc2ccc([N+](=O)[O-])cc2)cc1 | 2.8% (inactive) |
| COc1cc2c(cc1OC)CN(C(=O)c1ccc(S(=O)(=O)N3CCCCCC3)cc1)CC2 | 0.2% (inactive) |
| Cc1cccc2c1N(CC(=O)OC(C)C)C(=O)C2=O | 2.7% (inactive) |
| COc1ccc(N(C(=O)CNC(=O)c2ccco2)C(C(=O)NCC2CCCO2)c2ccccc2)cc1Cl (stereo not drawn) | 4.1% (inactive) |
| CCOc1ccccc1NC(=O)Cc1cccs1 | -0.9% (inactive) |
| CC(C)NC(=S)N1CCN(C(c2ccccc2)c2ccccc2)CC1 | -1.6% (inactive) |
| COc1ccc(Nc2nnc(C)c3ccccc23)cc1 | -4% (inactive) |
| NS(=O)(=O)c1cccc(NC(=O)CSc2nc3ccccc3n2-c2ccccc2)c1 | -1.5% (inactive) |
| Cc1ccc(-c2nn(-c3ccccc3)cc2/C=C2\SC(=S)N(CCCCCC(=O)O)C2=O)o1 | -8.8% (inactive) |
| Cc1ccc(-c2csc(NNC(=O)c3ccccc3)n2)cc1 | -1.4% (inactive) |
| O=C(COC(=O)c1cc(S(=O)(=O)N2CCCCC2)ccc1Cl)NCc1ccco1 | 6.2% (inactive) |
| Fc1ccc(-n2c(Cc3ccccc3)nnc2SCc2nc(-c3ccc(Cl)cc3)no2)cc1 | -0.4% (inactive) |
| CCn1c(C)nc2c1C(=O)c1ccccc1C2=O | 22.2% (active) |
| O=C(O)CN1CCN(C(c2ccccc2)c2ccccc2)CC1 | -7.1% (inactive) |
| O=C(c1ccccc1F)N(Cc1ccccc1)Cc1ccccc1 | -1.4% (inactive) |
| CCOC(=O)c1ccc(NC(=O)c2cccnc2)cc1 | -6.9% (inactive) |
| CCc1ccccc1NC(=S)Nc1cc(OC)c(NC(=O)C(C)C)cc1OC | -1.1% (inactive) |
| NC(=O)Cn1cc(/C=N\NS(=O)(=O)c2ccccc2)c2ccccc21 | 1.4% (inactive) |
| Cc1cccc(CS(=O)(=O)c2ncc(Cl)c(C(=O)Nc3ccc(F)cc3)n2)c1 | 77.4% (active) |
| CC(=O)NCC(=O)NC1CCCc2c1cnn2-c1ccccc1F (stereo not drawn) | -1.9% (inactive) |
| CCn1c(SCC(=O)NC2=NCCS2)nnc1C(C)NC(=O)c1ccccc1F (stereo not drawn) | 0.1% (inactive) |
| Cn1c(=O)oc2cc(S(=O)(=O)NCCC(=O)NCc3ccccc3Cl)ccc21 | 0.7% (inactive) |
| O=C(NNc1ccccn1)c1ccc(Cl)nc1 | -4.7% (inactive) |
| C=CCc1ccccc1OCC(=O)N/N=C/c1ccccc1OCC | 1.4% (inactive) |

| Compound | inhibition |
| --- | --- |
| COc1ccc(NC(=O)c2cccc(NC(=O)c3ccco3)c2)c(OC)c1 | 4.3% (inactive) |
| COc1ccc(C(=O)NCC(=O)N/N=C/c2cccnc2)cc1 | 3.2% (inactive) |
| COc1cccc(/C=N/Nc2ccc(Cl)nn2)c1 | -3.1% (inactive) |
| COCCOC(=O)c1[nH]c2c(c1C)C(=O)CC(c1ccc(OC)cc1)C2 (stereo not drawn) | 2.6% (inactive) |
| COc1ccc(Nc2oc(-c3ccccc3Cl)nc2C#N)cc1 | 26.1% (active) |
| COc1ccccc1NC(=O)c1ccc(C)s1 | 34.8% (active) |
| Cn1c(Nc2cccc(Cl)c2)nc2ccccc21 | 4.2% (inactive) |
| CCC(C)N1CC(=O)N2Cc3[nH]c4ccccc4c3C[C@H]2C1=O (stereo partly drawn) | 9.4% (inactive) |
| COc1ccc(N2CCN(C(=O)[C@@H](NC(=O)c3cc(OC)cc(OC)c3)C(C)C)CC2)cc1 | -4.9% (inactive) |
| COc1ccccc1CCNC(=O)c1c(C)nn(CC(C)C)c1Cl | -4.6% (inactive) |
| O=C(Nc1ccccc1Cl)Nn1cnnc1 | 0.2% (inactive) |
| O=S(=O)(c1ccc(Br)cc1)n1ccc2ccccc21 | 3.2% (inactive) |
| CCN1CCN(CCNC(=O)c2ccc(/C=C3/Sc4ccccc4N(Cc4cccc(C)c4)C3=O)cc2)CC1 | 7.2% (inactive) |
| O=C(NCCCN1CCOCC1)c1cc(-c2cccc(O)c2)on1 | -0.6% (inactive) |
| COc1cccc(C(=O)Nc2ccc(N3CCN(C(=O)c4ccco4)CC3)cc2)c1 | 45% (active) |
| Cc1nn2c(NCCN(C)C)c3c(nc2c1-c1ccccc1)CCC3 | 25% (active) |
| COC(=O)C1=C(C)NC(=O)CC1c1ccccc1OC (stereo not drawn) | -0.1% (inactive) |
| O=S(=O)(Cc1nnnn1-c1ccccc1)c1ccccc1 | 1.5% (inactive) |
| COc1ccc(CNS(=O)(=O)c2cc(-c3cc(C)no3)ccc2C(C)C)cc1 | 77.6% (active) |
| CCCCNC(=O)CCn1nc(-c2ccc(Cl)cc2)ccc1=O | -2.4% (inactive) |
| O=C(N/N=C\c1cc2c(cc1Cl)OCO2)c1ccc(Br)s1 | 0.3% (inactive) |
| O=c1ccc2cc(S(=O)(=O)NCCCc3ccccc3)ccc2[nH]1 | -3.7% (inactive) |
| Cc1cccc(N(C(=O)Cn2nnc(-c3ccc(C)o3)n2)C(C(=O)NC2CCCC2)c2ccncc2)c1 (stereo not drawn) | -3.9% (inactive) |
| COc1ccc2[nH]cc(/C=C(/C#N)S(=O)(=O)c3ccccc3)c2c1 | -0.2% (inactive) |
| COc1ccccc1Oc1ccc(N2CC(C(=O)OCC(=O)c3ccc(F)cc3)CC2=O)cc1 (stereo not drawn) | -7.2% (inactive) |

| Compound | inhibition |
| --- | --- |
| O=C(NC1(C(F)(F)F)NC(=O)N(C2CCCCC2)C1=O)c1ccco1 (stereo not drawn) | 3.5% (inactive) |
| COc1ccccc1-c1nnc(NC(=O)c2ccc3ncsc3c2)o1 | 22.8% (active) |
| COc1ccc(S(=O)(=O)N2CCC(C(=O)NCc3ccco3)CC2)cc1C | -0.7% (inactive) |
| COc1cc2c(cc1OC)C(c1ccncc1)CC(=O)N2 (stereo not drawn) | 1% (inactive) |
| Cn1cccc1/C=N/NC(=O)CNc1cccc2ccccc12 | 47.6% (active) |
| CCC(=O)Nc1ccc(C(=O)NNC(=O)c2ccc(Cl)cc2)cc1 | 2.4% (inactive) |
| O=S(=O)(NC1CCCC1)c1ccc(-n2cnnn2)cc1 | -0.4% (inactive) |
| CCN(CC)c1ccc(NC(=O)c2ccc(Cl)nc2)cc1 | 55.7% (active) |
| Cc1ccc(Nc2c3c(nc4ccccc24)CCC3)cc1 | 7.5% (inactive) |
| COc1ccccc1N1CC(C(=O)Nc2nnc(SCC(=O)NCC3CCCO3)s2)CC1=O (stereo not drawn) | 5.1% (inactive) |
| CCCOn1c(-n2nc(C)cc2C)nc2ccccc2c1=O | 54.7% (active) |
| O=C(Cc1ccccc1)Nc1ccc(NC(=O)c2cccnc2)cc1 | 0.2% (inactive) |
| CC[n+]1cc(C)ccc1/C=C/c1ccc(N(C)C)cc1 | 38.6% (active) |
| CSc1nnc2ccc(-c3ccc(C)cc3)nn12 | 23.2% (active) |
| CCSc1ncc(Cl)c(C(=O)Nc2cc(C)ccc2C)n1 | 5.4% (inactive) |
| C/C(=N\NC(=O)CNc1cccc2ccccc12)c1ccc(Br)s1 | 0.2% (inactive) |
| COc1ccccc1/C=C/C(=O)NC1CC2CCC1C2 (stereo not drawn) | 4.4% (inactive) |
| CCCCCCCCn1c2c(c(=N)c3c1CCC3)CCCC2 | 47.1% (active) |
| CC(=O)NC1=NN(C(C)=O)C(C)(c2ccc(C)cc2)S1 (stereo not drawn) | -3.8% (inactive) |
| Cc1nn(C(C)C(=O)NCCC2=CCCCC2)c(=O)c2nn(-c3ccccc3)c(C)c12 (stereo not drawn) | -2.9% (inactive) |
| COc1cc(/C=C(\C#N)c2nc3ccccc3[nH]2)ccc1O | 2% (inactive) |
| CN(C(=O)CN1C(=O)S/C(=C\c2ccccc2F)C1=O)C1CCS(=O)(=O)C1 (stereo not drawn) | -4.8% (inactive) |
| COc1cc(C(=O)NN(CCC#N)C2=NS(=O)(=O)c3ccccc32)cc(OC)c1OC | -4.2% (inactive) |
